Structures are written as SMILES. The campaign covered roughly 16,000 compounds. About 5,700 (36%) were called active. About 24% were inconclusive and are not listed. This is one part of the list. Unmarked numbers belong to inactive results. Calls come from the whole dose curve; as a rule, active = well fitted curve in the direction sought with a large enough effect; inconclusive = small, poorly fitted or top-dose-only effect, or effect the other way; inactive = no such curve, though single readings can be large or run the other way. Square brackets hold non-standard residues; d marks the D form. Peptide text beside a SMILES is read from it.
% is set by controls: 0 for no effect and ±100 for the full control effect.

Chain of Cytochrome P450 1A2 (Homo sapiens) (P05177 whole entry, looked up): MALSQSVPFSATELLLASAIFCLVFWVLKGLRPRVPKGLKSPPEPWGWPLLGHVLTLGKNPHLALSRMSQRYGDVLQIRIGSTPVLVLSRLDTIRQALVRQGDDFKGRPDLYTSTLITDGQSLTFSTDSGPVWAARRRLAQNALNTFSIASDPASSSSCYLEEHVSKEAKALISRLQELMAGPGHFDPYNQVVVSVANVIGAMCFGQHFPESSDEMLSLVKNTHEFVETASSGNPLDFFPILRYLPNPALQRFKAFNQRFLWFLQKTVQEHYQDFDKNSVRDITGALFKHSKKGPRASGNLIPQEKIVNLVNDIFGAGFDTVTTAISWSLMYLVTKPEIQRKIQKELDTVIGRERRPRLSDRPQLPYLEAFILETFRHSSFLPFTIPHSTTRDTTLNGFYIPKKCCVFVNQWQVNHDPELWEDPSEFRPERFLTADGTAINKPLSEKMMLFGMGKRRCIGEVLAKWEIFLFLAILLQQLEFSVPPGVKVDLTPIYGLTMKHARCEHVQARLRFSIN

This test concerns the target Cytochrome P450 1A2 (Homo sapiens) (UniProt P05177). Description: Cytochrome panel assay with activity outcomes. The settings on record: recombinant CYP, pro-luciferin dealkylation, luminescence, p450-cyp1a2; series mostly up to 57.1 µM; activity, negative = inhibition: at the top concentration.
Regarding `Cc1ccc(C(=O)/C=C2\NCC(C)NC2=O)cc1` (centres undefined), the AC50 was 15.8 µM (active).
In the case of `O=C(O)CCC(=O)N1CCOc2ccc(Cl)cc21`, the “activity, negative = inhibition” value was -13.1%.
The same measure, in the same setting: next, `Cc1nc(CN2CCCCC2)c(O)c(=O)[nH]1`: -7.06% [at 11.4 µM]; `Cn1c(=O)c2cc(S(=O)(=O)NCCC(=O)Nc3ccc(Cl)cc3)ccc2n(C)c1=O`: -4.77%.
Turning to `O=C(c1ccco1)N1CCC2(CCN(Cc3ccccc3)CC2)CC1`, the “activity, negative = inhibition” value is 0.0929%.
The same measure, in the same setting: in the case of `O=C(Nc1c(C(=O)N2CCOCC2)cnn1-c1ccccc1)c1ccco1` it was -28.5%; in that of `Cc1cccc(NC2=NC(=S)N(c3ccc(C(=O)O)cc3)C23CCCCC3)c1`, -0.631%; in that of `Cc1ccccc1CN1C2=NCCN2C(=O)C2=C1CCN(Cc1ccccc1)C2`, -2.99% [at 11.4 µM].
The same measure, in the same setting: next, `Cc1cc(C)c(O)c(Cc2cccc(Cc3cc(C)cc(C)c3O)c2O)c1`: -14.7% [at 2.29 µM].
In the case of `C=CCSc1nc(Oc2ccccc2)c2sccc2n1`, the AC50 is 2.51 µM (active).
With `CC[C@H](C)[C@@H]1O[C@]2(CC[C@@H]1C)C[C@H]1C[C@H](CC=C(C)[C@@H](O[C@H]3C[C@H](OC)[C@H](O[C@H]4C[C@H](OC)[C@H](O)[C@H](C)O4)[C@H](C)O3)[C@@H](C)C=CC=C3CO[C@@H]4[C@@H](O)C(C)=C[C@H](C(=O)O1)[C@@]34O)O2`, the “activity, negative = inhibition” value is -8.74%.
Still for that read-out and setting: next, `O=C(NNS(=O)(=O)c1ccc(Cl)cc1)NC1CCCCC1`: 5.14%.
Take `CCOC(=O)/C(C#N)=C1/C=CN(C)C=N1`: the “activity, negative = inhibition” value is -5.3%.
Regarding `CS(=O)(=O)N(CC(=O)Nc1c(F)cccc1F)c1ccc(C23CC4CC(CC(C4)C2)C3)cc1`, the “activity, negative = inhibition” value is -15.3%.
The same measure, in the same setting: next, `O=C1C2CCCN2c2ccc(S(=O)(=O)N3CCOCC3)cc2N1Cc1cccc(C(F)(F)F)c1` (centres undefined): -11.7%; `CCOC(=O)C[C@@H](C(=O)OCC)[C@@H]1CCCCC1=O`: -6.2% [at 11.4 µM]; `CCOC(=O)N1CCN(CC(=O)c2ccc3c(c2)CCN3)CC1`: -27.8%.
As for `CCc1ccc(-c2cc(C(=O)NCc3ccco3)c3ccccc3n2)s1`, the half-maximal activity concentration (AC50) is 3.55 µM (active).
Same read-out and setting: in the case of `O=c1c2c(-c3ccc(Cl)cc3)csc2nc2n1CCC2` it was 1.26 µM (active); in that of `Cc1noc(C)c1-c1nc(N2CCOCC2)c2ccccc2n1`, 0.316 µM (active).
Consider `CN(C)c1ncc2nc(-c3ccc(Cl)cc3)c(=O)n(Cc3ccc(F)cc3)c2n1`, for which the AC50 was 5.01 µM (active).
As to `O=C(Nc1cccn2ncnc12)c1ccc(Cl)cc1Cl`, the “activity, negative = inhibition” value is -14.8%.
Still for that read-out and setting: in the case of `CCCN(CC1CC1)c1nc(C)nc(Nc2c(Cl)cc(Cl)cc2Cl)c1Cl` it was -15.7%; in that of `CSCC[C@H](C=O)NC(=O)[C@H](CC(C)C)NC(=O)[C@H](CC(C)C)NC(C)=O` (Ac-Leu-Leu-[dM]-aldehyde), -11.3%.
For the molecule `CCOC(=O)[C@@H](O)Cc1cnc2ccccc2n1`, the AC50 was 3.16 µM (active).
For the molecule `Cc1csc(NC(=O)Cc2c[nH]c3ccccc23)n1`, the half-maximal activity concentration (AC50) was 11.2 µM (active).
With `Cc1nc(S(=O)(=O)NC2CCCCC2)c(C#N)c(C)c1Cl`, the AC50 was 10 µM (active).
As for `O=C(O)c1nn(-c2ccc(Cl)cc2)c2c1C(=O)c1ccccc1C2=O`, the half-maximal activity concentration (AC50) was 0.251 µM (active).
Regarding `Cc1ccccc1-c1nccc(NCc2cccnc2)n1`, the AC50 was 0.2 µM (active).
Regarding `Cc1cc(C2(c3cc(C)c(O)c(C(=O)O)c3)OS(=O)(=O)c3ccccc32)cc(C(=O)O)c1O`, the “activity, negative = inhibition” value was -9.3% [at 11.4 µM].
Consider `O=C1[C@H]2O[C@@H]2[C@@H](O)[C@H]2[C@H]1CCn1c(=O)n(Cc3cc4c(cc3Cl)OCO4)c(=O)n12`, for which the activity, negative = inhibition was -4.53% [at 11.4 µM].
With `COc1ccc(/C=N/NC(N)=S)cc1OC(=O)c1cccc2ccccc12`, the half-maximal activity concentration (AC50) was 1.58 µM (active).
With `CCc1ccc(-c2csc(NC(=O)C3CCCO3)c2C(=O)OC(C)C)cc1` (centres undefined), the AC50 is 7.08 µM (active).
On the same count and under the same terms, in the case of `COCCn1c(=O)c(-c2ccccc2)nc2cnc(Oc3cccc(Cl)c3)nc21` it was 1 µM (active); in that of `CN1C(=O)/C(=N\OC(=O)c2cccc3ccccc23)c2ccccc21`, 7.08 µM (active); in that of `N#CCCn1c(=O)c(-c2cc(F)cc(F)c2)nc2cnc(Oc3ccccc3)nc21`, 2 µM (active).
The same measure, in the same setting: in the case of `COc1ccc(N2CC(C(=O)OCC(=O)c3cccc(OC)c3)CC2=O)cc1` (centres undefined) it was 20 µM (active); in that of `COc1ccccc1CNc1ccnc(-c2ccc(C(=O)N(C)C)cc2)n1`, 12.6 µM (active).
As for `Cc1cc(=O)oc(C)c1C(=O)NCc1ccccc1`, the “activity, negative = inhibition” value was -3.38%.
`O=C(NCc1ccccc1)c1ccc2c(c1)C(=O)N(CC1CCCO1)C2=O` (centres undefined): the “activity, negative = inhibition” value is -10.7%.
Same read-out and setting: in the case of `NCCCc1c(-c2ccccc2)nc(N)[nH]c1=O` it was 9.63% [at 11.4 µM].
On to `COc1ccc(CNc2ncncc2-c2cccc(NS(C)(=O)=O)c2)c(OC)c1`, for which the AC50 was 15.8 µM (active).
On the same count and under the same terms, next, `CC1Cc2ccccc2N1C(=O)c1cc2c(=O)n3ccccc3nc2n1C` (centres undefined): 3.16 µM (active).
Consider `N[C@H](C(=O)O)[C@@H](O)c1cnc[nH]1`, for which the activity, negative = inhibition is -2.61% [at 11.4 µM].
Regarding `CN(C)CCn1nnnc1SCC1=C(C(=O)O)N2C(=O)[C@@H](NC(=O)Cc3csc(N)n3)[C@@H]2SC1`, the activity, negative = inhibition is -6.52% [at 25.6 µM].
As for `COc1ccc2c(c1)nc(SCC(=O)c1ccc(Br)s1)n2C`, the AC50 was 7.94 µM (active).
Regarding `COc1ccc(-n2c(-c3ccccc3)nc(=S)c3c2CCCC3)cc1`, the “activity, negative = inhibition” value was -27.9%.
With `CNC(=O)c1sc(-c2cccnc2)nc1C`, the half-maximal activity concentration (AC50) is 14.1 µM (active).
Turning to `OCCCNCc1ccccn1`, the activity, negative = inhibition is -20% [at 2.29 µM].
